Compounds with a hit are over-represented: about 8.2% of the library has one in this group of screens.
KB-3-1 tox = KB-3-1 parental cell cytotoxicity | actives 1.4% (n = 400,000) | Potency, µM (doses to about 46.1 µM), usual class: cytotoxic | AID 1347075 | KB-3-1 viability, CellTiter-Glo ATP luminescence, 72 h; note: % is set by controls: 0 for no effect and ±100 for the full control effect; nearly all actives have a fitted effect of over 60% in size
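Parental KB-3-1 viability, qHTS format: 72 h compound exposure, 37 °C; CellTiter-Glo; media-only wells and DMSO plates as controls; concentration-effect fits on corrected data.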
MCF10A rerep = DNA re-replication induction in MCF 10a cells. MCF 10A DNA re-replication, Hoechst nuclear intensity, 48 h. Potency, µM (top dose mostly 46.1 µM), for the others: at the top dose activity, positive = re-replication, actives largely listed as activators. actives 2.9% (n = 350,000). AID 624296; note: % of control where 0% means no effect; nearly all actives have a fitted effect of over 50% in size
ELG1 DNA repair = blocks ELG1-dependent DNA repair in HEK293T cells | Potency, µM (highest dose often 46.1 µM), without a hit: at the top dose activity change, negative = inhibition, usual class: inhibitors | AID 504467 | actives 2.3% (n = 330,000) | HEK293T ELG1-luciferase reporter, luminescence, 16 h; DNA damage induced by 5-fluorouridine; note: % is set by controls: 0 for no effect and ±100 for the full control effect; nearly all actives have a fitted effect of over 55% in size
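Cells (2,000 per well) received 5-fluorouridine plus test compound or DMSO and were incubated 16 hr at 37 °C, 5% CO2. Luciferase activity was read by luminescence 30 min after ONE-Glo addition; signal suppression marked inhibition of damage-induced ELG1 function.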
KB-V1 MDR tox = kills drug-selected multidrug resistant KB-V1 cells; AID 1347076; actives 3.4% (n = 400,000); KB-V1 MDR cells viability, CellTiter-Glo, 72 h; Potency, µM (doses to about 46.1 µM), usual class: cytotoxic; note: % is set by controls: 0 for no effect and ±100 for the full control effect; nearly all actives have a fitted effect of over 60% in size
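KB-V1 MDR subline cells in DMEM (phenol-red free, 10% FBS) exposed to compounds in qHTS concentration series for 72 h at 37 degrees C. Viability read by CellTiter-Glo luminescence; concentration-effect curves fitted after normalization and correction.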
SW480 rereplic = DNA re-replication induction in SW480 cells; AID 624297; Potency, µM (top dose mostly 46.1 µM), inactives show at the highest dose re-replication activation, hits mostly activators; SW480 DNA re-replication, Hoechst DNA content imaging, 48 h; actives 1.8% (n = 340,000); note: % of control where 0% means no effect; nearly all actives have a fitted effect of over 55% in size
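Image-based DNA-content assay: after two days of treatment, nuclei were labelled with the DNA dye Hoechst and imaged, and hits were compounds raising the count of nuclei showing high fluorescence intensity.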
Numbers without * were called inactive. Calls come from the whole dose curve; as a rule, active = well fitted curve in the direction sought with a large enough effect; inconclusive = small, poorly fitted or top-dose-only effect, or another doubt; inactive = no such curve, though single readings can be large; an effect the other way counts as inactive or inconclusive. Potency is the fitted concentration of half-maximal effect.

Results for CC(=O)N1N=C(c2ccco2)CC1c1ccco1 (centres undefined) ?
KB-3-1 tox: inactive; MCF10A rerep: 1%; ELG1 DNA repair: 7%; KB-V1 MDR tox: inactive; SW480 rereplic: -2%

Results for COC(=O)c1ccccc1NC(=O)N1CCCC1 ?
KB-3-1 tox: inactive; MCF10A rerep: -4%; ELG1 DNA repair: 5%; KB-V1 MDR tox: inconclusive; SW480 rereplic: 1%

How did O=C(O)CC/C(=N\Nc1ccc(S(=O)(=O)N2CCOCC2)cc1[N+](=O)[O-])c1cccs1 do in these assays?
KB-3-1 tox: inactive; MCF10A rerep: -4%; ELG1 DNA repair: inconclusive; KB-V1 MDR tox: inactive; SW480 rereplic: -10%

What do the screens show for `COC(=O)c1cccc(NC(=O)c2cc3sccc3n2C)c1`?
KB-3-1 tox: inactive; MCF10A rerep: -8%; ELG1 DNA repair: inconclusive; KB-V1 MDR tox: 9.2µM*; SW480 rereplic: -2%

Results for CSc1cccc(-n2cc(-c3ccc4c(c3)OCO4)[nH]c2=O)c1 ?
KB-3-1 tox: 4.1µM*; MCF10A rerep: 21µM*; ELG1 DNA repair: inconclusive; KB-V1 MDR tox: 7.3µM*; SW480 rereplic: 21µM*

What do the screens show for `COc1ccc(C(NC(C)=O)c2ccc3cccnc3c2O)c(OC)c1` (centres undefined)?
KB-3-1 tox: 7.3µM*; MCF10A rerep: 13%; ELG1 DNA repair: inconclusive; KB-V1 MDR tox: inconclusive; SW480 rereplic: 2.9µM*

Results for CC(C)N(Cc1nc(-c2ccc(Cl)cc2)no1)C(=O)C(c1ccccc1)c1ccccc1 ?
KB-3-1 tox: inconclusive; MCF10A rerep: 13%; ELG1 DNA repair: -16%; KB-V1 MDR tox: inconclusive; SW480 rereplic: 24%

What do the screens show for `Cc1ccc(NC(=O)c2ccc3nc[nH]c3c2)nc1`?
KB-3-1 tox: inconclusive; MCF10A rerep: inconclusive; ELG1 DNA repair: 11%; KB-V1 MDR tox: inactive; SW480 rereplic: 24%

Results for CC[n+]1c(/C=C/Nc2ccccc2)oc2ccccc21 ?
KB-3-1 tox: inactive; MCF10A rerep: inconclusive; ELG1 DNA repair: -24%; KB-V1 MDR tox: inactive; SW480 rereplic: inconclusive

Results for Cc1c(C(=O)OCCOc2ccccc2)[nH]c2c1C(=O)CCC2 ?
KB-3-1 tox: inactive; MCF10A rerep: inconclusive; ELG1 DNA repair: inconclusive; KB-V1 MDR tox: 12µM*; SW480 rereplic: 8%

How did C=CCn1c(=O)[nH]c2cc(C(=O)N3CCN(c4cc(C)ccc4C)CC3)ccc2c1=O do in these assays?
KB-3-1 tox: inactive; MCF10A rerep: 1%; ELG1 DNA repair: -17%; KB-V1 MDR tox: inactive; SW480 rereplic: inconclusive

What do the screens show for `COc1ccc(CC(=O)OCC(=O)NCc2ccco2)cc1OC`?
KB-3-1 tox: inactive; MCF10A rerep: 0%; ELG1 DNA repair: 17%; KB-V1 MDR tox: inactive; SW480 rereplic: 0%

Results for CC(O)(c1cccc(F)c1)c1nc(-c2cnc3ccccc3c2)cs1 (centres undefined) ?
KB-3-1 tox: inactive; KB-V1 MDR tox: inconclusive

What do the screens show for `Cc1ccc(OCc2cc(C(=O)N3CCCC(C)C3)no2)cn1` (centres undefined)?
KB-3-1 tox: 21µM*; KB-V1 MDR tox: inconclusive

What do the screens show for `O=C(CSc1ncnc2c1cnn2-c1ccccc1)NC1CCS(=O)(=O)C1` (centres undefined)?
KB-3-1 tox: inactive; MCF10A rerep: -3%; ELG1 DNA repair: 1%; KB-V1 MDR tox: inconclusive; SW480 rereplic: -10%

Results for CN(C)S(=O)(=O)c1cccc(NC(=O)c2cccc(S(=O)(=O)N3CCCCC3)c2)c1 ?
KB-3-1 tox: inconclusive; MCF10A rerep: 12%; ELG1 DNA repair: inconclusive; KB-V1 MDR tox: 18µM*; SW480 rereplic: 7%

Results for COc1cc(/C=N\NC(=O)c2sc(N)nc2C)cc(OC)c1OC ?
KB-3-1 tox: inactive; MCF10A rerep: 21µM*; ELG1 DNA repair: -11%; KB-V1 MDR tox: inactive; SW480 rereplic: -5%

Results for COc1ccc(NC(=S)N(CCc2c(C)[nH]c3ccc(C)cc23)Cc2cccs2)cc1 ?
KB-3-1 tox: inconclusive; MCF10A rerep: -5%; ELG1 DNA repair: inconclusive; KB-V1 MDR tox: inconclusive; SW480 rereplic: 1%

How did C=CCN1[C@@H](C(C)C)COCCS1(=O)=O do in these assays?
KB-3-1 tox: inactive; KB-V1 MDR tox: inactive

What do the screens show for `O=c1cc(NS(=O)(=O)c2ccccc2)nc(SCc2ccc(Cl)cc2)[nH]1`?
KB-3-1 tox: inactive; MCF10A rerep: inconclusive; ELG1 DNA repair: inconclusive; KB-V1 MDR tox: 16µM*; SW480 rereplic: -4%

How did CC1Cc2nc(SCC(=O)N3CCN(c4ccccc4)CC3)n(CCc3ccccc3)c(=O)c2S1 (centres undefined) do in these assays?
KB-3-1 tox: inactive; MCF10A rerep: 6%; ELG1 DNA repair: 15µM*; KB-V1 MDR tox: inactive; SW480 rereplic: -3%

How did Cc1cc(C)n2nc(/C(C#N)=C/c3ccccn3)c(C#N)c2n1 do in these assays?
KB-3-1 tox: inactive; MCF10A rerep: 6.5µM*; ELG1 DNA repair: -10%; KB-V1 MDR tox: inactive; SW480 rereplic: 3.3µM*

Results for COc1ccccc1CNC(=O)Cc1ccc(Br)cc1 ?
KB-3-1 tox: inactive; MCF10A rerep: inconclusive; ELG1 DNA repair: 0%; KB-V1 MDR tox: 23µM*

What do the screens show for `Cc1cccc2cc(C#N)c(NCc3ccccc3)nc12`?
KB-3-1 tox: inactive; MCF10A rerep: 23µM*; ELG1 DNA repair: 19%; KB-V1 MDR tox: inactive; SW480 rereplic: inconclusive

Results for COc1cccc2[nH]c3c(N4CCN(Cc5ccc6c(c5)OCO6)CC4)ncnc3c12 ?
ELG1 DNA repair: 23µM*

What do the screens show for `S=C(Nc1ccc(Cl)cc1)NC1CCCCC1`?
KB-3-1 tox: inactive; MCF10A rerep: -2%; ELG1 DNA repair: 35%; KB-V1 MDR tox: inactive; SW480 rereplic: -46%

Results for COc1ccc(C(=O)CN2C3=NCCCN3c3ccccc32)cc1OC ?
KB-3-1 tox: inactive; MCF10A rerep: -1%; ELG1 DNA repair: inconclusive; KB-V1 MDR tox: inactive; SW480 rereplic: 0.26µM*

What do the screens show for `CCCCC1Cc2[nH]c(=S)[nH]c(=O)c2C(c2ccc(Cl)cc2)O1` (centres undefined)?
KB-3-1 tox: inactive; KB-V1 MDR tox: inactive

What do the screens show for `CCOc1ccc(NC(=O)c2ccccc2NC(=O)c2cccnc2)cc1`?
KB-3-1 tox: inactive; MCF10A rerep: -2%; ELG1 DNA repair: -8%; KB-V1 MDR tox: inactive; SW480 rereplic: -19%

Results for CCCn1c(NCc2cccc(OC)c2O)nc2ccccc21 ?
KB-3-1 tox: inactive; MCF10A rerep: -1%; ELG1 DNA repair: inconclusive; KB-V1 MDR tox: 8.2µM*; SW480 rereplic: 2%

What do the screens show for `CCOC(=O)c1ccc(NC(=O)CSc2nc3c(c(=O)n2C)SC(C)C3)cc1` (centres undefined)?
KB-3-1 tox: inactive; MCF10A rerep: 2%; ELG1 DNA repair: 21µM*; KB-V1 MDR tox: inactive; SW480 rereplic: -5%

Compound activity: PubChem BioAssay, National Center for Advancing Translational Sciences (NCATS)
